High-throughput results (PubChem BioAssay)
D1 antagonist – Antagonist of Human D 1 Dopamine Receptor: qHTS. D(1A) dopamine receptor (Homo sapiens), P21728. HEK293 TREx D1 cells, calcium flux, dopamine EC80; active compounds read low. activity change, negative = inhibition, % at 10 µM. 3.2% of 360,000 active. AID 504652, 2011; in the data active means activity change below about -30%; further: on the % scale 0 is the no-effect control and ±100 the full control effect
Target sequence (P21728 whole entry, looked up): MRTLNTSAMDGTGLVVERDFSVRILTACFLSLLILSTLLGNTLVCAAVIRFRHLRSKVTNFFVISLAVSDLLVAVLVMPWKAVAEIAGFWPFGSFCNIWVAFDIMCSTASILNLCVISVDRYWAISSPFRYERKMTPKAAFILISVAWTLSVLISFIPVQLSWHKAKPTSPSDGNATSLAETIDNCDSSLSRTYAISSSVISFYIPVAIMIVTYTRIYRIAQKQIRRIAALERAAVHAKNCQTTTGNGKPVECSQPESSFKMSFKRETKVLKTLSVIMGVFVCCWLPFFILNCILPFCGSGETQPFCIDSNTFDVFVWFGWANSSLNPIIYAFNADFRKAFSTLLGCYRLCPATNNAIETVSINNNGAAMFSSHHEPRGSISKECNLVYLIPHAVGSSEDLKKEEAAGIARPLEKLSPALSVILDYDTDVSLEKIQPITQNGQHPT
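Kinetic fluorescence of a calcium dye serves as the read-out. D1-expressing Hek293 Trex cells, induced overnight at 30 C, are exposed to compound for 180 s before an EC80 dopamine addition, then read 180 s further.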
D1 ag – Allosteric Agonists of the Human D1 Dopamine Receptor: qHTS. HEK293 T-REx D1 cells, calcium flux, agonist mode. activation, % at 2 µM. 1% of 360,000 active; in the data active means activation above about 30%; further: 0% is about no effect
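Inducible HEK293 T-REx D1 cells, force-coupled to calcium signalling, were plated at 4000 cells/well with tetracycline and held overnight at 30 C. After no-wash calcium dye loading, compound-evoked calcium rise over 180 s flagged agonists.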
D1 PAM – Potentiators of Human D1 Dopamine Receptor: qHTS | D(1A) dopamine receptor (Homo sapiens), P21728 | AID 504651, 2011 | HEK293 TREx D1 cells, calcium flux, dopamine EC20 potentiation | 0.036% of 360,000 active | potentiation, % at 10 µM; in the data active means potentiation above about 30%; further: 0% is about no effect
DRD3 agonist – qHTS of D3 Dopamine Receptor Agonist: qHTS; D(3) dopamine receptor (Homo sapiens), P35462; D3R DiscoveRx beta-arrestin cells, luminescence, 90 min; max activation, %; 0.58% of 410,000 active; AID 652048, 2013; in the data active means max activation above about 30%; further: 0% is about no effect
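Agonist mode: compounds and dopamine controls were applied to plated cells for 90 min at 37 degrees C after an overnight attachment at 1500 cells/well. Luminescent read-out followed 30 - 60 minutes at room temperature with DiscoveRx detection reagent.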
D3 antag – qHTS of D3 Dopamine Receptor Antagonist: qHTS; max response, negative = inhibition, %; D3R cells, DiscoveRx beta-arrestin luminescence, antagonist mode; active compounds read low; 2.5% of 360,000 active; D(3) dopamine receptor (Homo sapiens), P35462; in the data active means max response below about -50%; inconclusive means no clear call, values can overlap the other calls; further: on the % scale 0 is the no-effect control and ±100 the full control effect
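Cells plated overnight at 1500 cells/well, then exposed to library compounds with dopamine controls for 90 minutes at 37 degrees C. DiscoveRx reagent added for 30–60 minutes at room temperature; luminescence read, quantitative HTS format.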
ERG-DNA inh – qHTS for Small Molecule Inhibitors of the ERG Ets/DNA interaction. Potency, µM (doses to about 76.9 µM), inactives show top-dose FP activity, negative = inhibition, hits mostly inhibitors. 0.028% of 370,000 active. fluorescence polarization, His-ERG Ets domain / labelled DNA. AID 624246, 2012; active means well fitted inhibition curve with a large enough effect in the polarisation, with a control signal flat; inconclusive means small, poorly fitted or top-dose-only effect, or effect the other way, or a change in a side signal; inactive means no such curve, though single readings can be large or run the other way; the % refers to the polarisation;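 further: polarization taken with two DNA probes labelled with fluorescein and Texas red; potency means the concentration at half of the fitted maximal effect; % of control where 0% means no effect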
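His-tagged ERG Ets domain (1 uM in the protein solution; 300mM KCl, 50mM Tris-HCl, 1mM EDTA, 1mM DTT, pH 7.5) received compound, then a probe mix of 5 nM fluorescein-DNA and 100nM Texas-615-DNA. Fluorescence polarization was read for both dyes.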
An asterisk follows results filed as active. Sampled rows, rich in hits. Any-hit rate of the full collection: about 6.1%.

What do the screens show for `O=C(COC(=O)c1ccc2ccccc2n1)Nc1ccccc1F`?
DRD3 agonist: -10; D3 antag: -17; ERG-DNA inh: 20%

How did O=C(CCCc1ccccc1)NCCC1=CCCCC1 do in these assays?
D1 antagonist: -10; D1 ag: 0; D1 PAM: -4; DRD3 agonist: 0; D3 antag: -5; ERG-DNA inh: 8%

Results for COC(=O)c1sc(-c2ccc(C(C)(C)C)cc2)cc1NC(=O)COCC(=O)O ?
D1 antagonist: -39*; D1 ag: 58*; D1 PAM: -4; DRD3 agonist: 6; D3 antag: 1; ERG-DNA inh: -14%

Results for CC1(C(=O)NCc2cccc3ccccc23)CCN1C(=O)C1(c2ccccc2)CC1 (stereo not given) ?
DRD3 agonist: 2; D3 antag: 6

Results for COc1cc2[nH]cc(C(=O)NCc3ccccc3)c(=O)c2cc1OC ?
D1 antagonist: 1; D1 ag: 3; D1 PAM: -6; DRD3 agonist: -9; D3 antag: -5; ERG-DNA inh: -3%

How did CCOc1ccc(NC(=O)Cn2cnc3nc4c(cc3c2=O)CCCC4)cc1 do in these assays?
D1 antagonist: 12; D1 ag: 0; D1 PAM: 1; DRD3 agonist: 4; ERG-DNA inh: -2%

How did O=c1c(C=Nc2ccc(Oc3ccccc3)cc2)c[nH]n1-c1cccc(Cl)n1 do in these assays?
D1 antagonist: 7; D1 ag: 1; D1 PAM: 2; DRD3 agonist: 1; D3 antag: -56*; ERG-DNA inh: -7%

Results for C=CCc1ccc(OCC(O)CO)c(OC)c1 (stereo not given) ?
D1 antagonist: -3; D1 ag: -1; D1 PAM: -1; DRD3 agonist: -10; D3 antag: 0; ERG-DNA inh: -22%

What do the screens show for `CSC1=C(C#N)C(c2ccccc2Cl)C(C(=O)c2cccs2)C(O)(C(F)(F)F)N1` (stereo not given)?
D1 antagonist: -31*; D1 ag: 1; D1 PAM: -8; DRD3 agonist: 0; D3 antag: 6; ERG-DNA inh: 9%

Results for CC(C)(C)c1ccc(OCC(=O)NNC(=S)NC(=O)c2ccccc2[N+](=O)[O-])c(Br)c1 ?
D1 antagonist: -16; D1 ag: 2; D1 PAM: -2; DRD3 agonist: -10; D3 antag: 0; ERG-DNA inh: 4%

How did COc1cc(C(=O)Nc2ccc3c(c2)C(=O)c2ccccc2C3=O)cc(OC)c1OC do in these assays?
D1 antagonist: -50*; D1 ag: 4; D1 PAM: -7; DRD3 agonist: -1; D3 antag: 8; ERG-DNA inh: 2%

What do the screens show for `COc1ccc(OC)c(-c2cc(C(=O)NCCc3ccccc3)c3c(-c4ccc(C)cc4)[nH]nc3n2)c1`?
D1 antagonist: 9; D1 ag: 5; D1 PAM: 0; DRD3 agonist: 0; ERG-DNA inh: 3%

What do the screens show for `Cc1cc(N2CCCC2)ccc1/C=C1/C(=O)N(C)C(=S)N1C`?
D1 antagonist: 4; D1 ag: 36*; D1 PAM: -4; DRD3 agonist: 3; D3 antag: -8; ERG-DNA inh: 21%

Results for CNC(=S)N(CCc1c(C)[nH]c2ccccc12)Cc1ccco1 ?
D1 antagonist: -38*; D1 ag: 4; D1 PAM: -10; DRD3 agonist: -1; D3 antag: -2; ERG-DNA inh: 10%

How did O=C(NCc1cccs1)C(=O)NCC(c1ccco1)N1CCN(c2ccccc2F)CC1 (stereo not given) do in these assays?
D1 antagonist: 21; D1 ag: 0; D1 PAM: 1; DRD3 agonist: 73*; D3 antag: 22; ERG-DNA inh: -1%

What do the screens show for `COc1cccc(/C=N/NC(=O)CSc2nnc(C)n2-c2ccccc2)c1O`?
D1 antagonist: -15; D1 ag: 1; D1 PAM: -4; DRD3 agonist: 4; D3 antag: 22; ERG-DNA inh: 3%

What do the screens show for `CC(C)(C)OC(=O)N[C@H]1C=C[C@H](OC(=O)CC(=O)OCC(F)(F)F)C1`?
DRD3 agonist: 4; D3 antag: 4; ERG-DNA inh: -2%

What do the screens show for `Cc1ccc(NC(=O)Cc2sc(C)nc2-c2ccc(C)cc2)cc1`?
D1 antagonist: -35*; D1 ag: 1; D1 PAM: -11; DRD3 agonist: 1; D3 antag: 13; ERG-DNA inh: -8%

How did COc1ccc(C2(C(=O)Nc3ccc(S(N)(=O)=O)cc3)CCCC2)cc1 do in these assays?
D1 antagonist: 17; D1 ag: 8; D1 PAM: -4; DRD3 agonist: 7; D3 antag: 4; ERG-DNA inh: 1%

What do the screens show for `O=C(CSc1nc2ccccc2s1)N/N=C/c1cc([N+](=O)[O-])ccc1O`?
D1 antagonist: -15; D1 ag: 1; D1 PAM: -4; DRD3 agonist: -8; D3 antag: -61*; ERG-DNA inh: 6%

Results for N#C/C(=C\c1ccc(F)cc1)c1nc(-c2ccc(-c3ccccc3)cc2)cs1 ?
D1 antagonist: -1; D1 ag: 0; D1 PAM: 0; DRD3 agonist: -5; ERG-DNA inh: -10%

Results for Cc1ccc(N(Cc2cccs2)C(=O)c2ccccc2)cc1 ?
D1 antagonist: -34*; D1 ag: 1; D1 PAM: -1; DRD3 agonist: 3; ERG-DNA inh: -2%

Results for CN(C)CCCN1c2ccccc2Sc2ccccc21 ?
D1 antagonist: -81*; D1 ag: 42*; D1 PAM: -4; DRD3 agonist: -84; D3 antag: -105*; ERG-DNA inh: -8%

What do the screens show for `CCOC(=O)C1CCCCN1Cc1cccc(OC)c1OC` (stereo not given)?
D1 antagonist: -1; D1 ag: 1; D1 PAM: 1; DRD3 agonist: -9; D3 antag: -108*

How did CC(=O)c1ccc(NC(=O)/C(C#N)=C/c2ccncc2)cc1 do in these assays?
D1 antagonist: 4; D1 ag: 1; D1 PAM: 2; DRD3 agonist: 3; D3 antag: 1; ERG-DNA inh: -4%

Results for c1ccc(CN2CCN(CCCNc3ccc4nnc(-c5ccccc5)n4n3)CC2)cc1 ?
D1 antagonist: 2; D1 ag: 0; D1 PAM: -5; DRD3 agonist: -7; D3 antag: -10; ERG-DNA inh: 8%

What do the screens show for `Cc1ccc(SC(=O)c2c(C)noc2-c2cc(C)on2)cc1`?
D1 antagonist: -17; D1 ag: 2; D1 PAM: -8; DRD3 agonist: -8; D3 antag: -92*; ERG-DNA inh: 11%

How did O=[N+]([O-])c1ccc(Sc2cccc[n+]2[O-])c2nonc12 do in these assays?
D1 antagonist: -24; D1 ag: 26; D1 PAM: -2; DRD3 agonist: -60; D3 antag: -116*; ERG-DNA inh: -6%

How did COc1cccc(/C=N/Nc2nc(N3CCCC3)nc(N3CCCC3)n2)c1O do in these assays?
D1 antagonist: 1; D1 ag: 1; D1 PAM: 1; DRD3 agonist: 24; D3 antag: 37
